Assay [1] can be described thus: qHTS for Inhibitors of Plasmodium falciparum (DD2) proliferation (AID 504314).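 Further: parasite DNA measured by SYBR Green fluorescence after red cell lysis; plate controls were DMSO vehicle for no effect and artemisinin wells for full effect.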 Put shortly:
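Fluorescence read-out (ex 485/em 535 nm) of SYBR Green-stained parasite DNA quantifies intraerythrocytic growth. Cultures at 0.3% parasitemia and 2.5% hematocrit were treated for 72 h; data normalized to DMSO and 0.29 uM artemisinin wells.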
On the technique in general: In qHTS, concentration-response curves come from the screen itself.

Assay [2] is described as follows: qHTS for Inhibitors of Plasmodium falciparum (7G8) proliferation (AID 504316).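 Further: series mostly up to about 6.7 µM; 0% = DMSO vehicle and -100% = 0.29 µM artemisinin full kill; nearly all actives have a fitted effect of over 65% in size.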 Put shortly: (§1)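 Erythrocytes infected with P. falciparum line (0.3% parasitemia, 2.5% hematocrit final) incubated with compounds 72 h at 37 °C, 5% CO2; SYBR Green lysis buffer added, fluorescence read next day. Normalized to 0.29 uM artemisinin and DMSO.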
The nature of assay [3]: qHTS for Inhibitors of Plasmodium falciparum (HB3) proliferation (AID 504318).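 Further: 0% = DMSO vehicle and -100% = artemisinin control; nearly all actives have a fitted effect of over 60% in size.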 The gist of the method: as §1
Assay [4] is described as follows: qHTS for Inhibitors of Plasmodium falciparum (CP250) proliferation (AID 504320).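 Further: plate controls were DMSO vehicle for no effect and 0.29 µM artemisinin control for full effect.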 Put shortly: as §1
In assay [5] the target is Atrial natriuretic peptide receptor 1 (Homo sapiens) (UniProt P16066). As to the kind of experiment: Natriuretic polypeptide receptor (hNpr1) antagonism - Pilot CMLD screen (AID 1347052; calls by dose curve;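 further: cGMP level read as GloSensor luciferase luminescence after agonist stimulation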; further: potency means the concentration at half of the fitted maximal effect;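 on activity change, negative = inhibition: HEK293 cells with hNpr1 stimulated by hNppA peptide at 0.1 nM; series mostly up to about 9.2 µM; on the % scale 0 is the no-effect control and ±100 the full control effect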).
Chain of Atrial natriuretic peptide receptor 1 (Homo sapiens) (P16066 whole entry, looked up): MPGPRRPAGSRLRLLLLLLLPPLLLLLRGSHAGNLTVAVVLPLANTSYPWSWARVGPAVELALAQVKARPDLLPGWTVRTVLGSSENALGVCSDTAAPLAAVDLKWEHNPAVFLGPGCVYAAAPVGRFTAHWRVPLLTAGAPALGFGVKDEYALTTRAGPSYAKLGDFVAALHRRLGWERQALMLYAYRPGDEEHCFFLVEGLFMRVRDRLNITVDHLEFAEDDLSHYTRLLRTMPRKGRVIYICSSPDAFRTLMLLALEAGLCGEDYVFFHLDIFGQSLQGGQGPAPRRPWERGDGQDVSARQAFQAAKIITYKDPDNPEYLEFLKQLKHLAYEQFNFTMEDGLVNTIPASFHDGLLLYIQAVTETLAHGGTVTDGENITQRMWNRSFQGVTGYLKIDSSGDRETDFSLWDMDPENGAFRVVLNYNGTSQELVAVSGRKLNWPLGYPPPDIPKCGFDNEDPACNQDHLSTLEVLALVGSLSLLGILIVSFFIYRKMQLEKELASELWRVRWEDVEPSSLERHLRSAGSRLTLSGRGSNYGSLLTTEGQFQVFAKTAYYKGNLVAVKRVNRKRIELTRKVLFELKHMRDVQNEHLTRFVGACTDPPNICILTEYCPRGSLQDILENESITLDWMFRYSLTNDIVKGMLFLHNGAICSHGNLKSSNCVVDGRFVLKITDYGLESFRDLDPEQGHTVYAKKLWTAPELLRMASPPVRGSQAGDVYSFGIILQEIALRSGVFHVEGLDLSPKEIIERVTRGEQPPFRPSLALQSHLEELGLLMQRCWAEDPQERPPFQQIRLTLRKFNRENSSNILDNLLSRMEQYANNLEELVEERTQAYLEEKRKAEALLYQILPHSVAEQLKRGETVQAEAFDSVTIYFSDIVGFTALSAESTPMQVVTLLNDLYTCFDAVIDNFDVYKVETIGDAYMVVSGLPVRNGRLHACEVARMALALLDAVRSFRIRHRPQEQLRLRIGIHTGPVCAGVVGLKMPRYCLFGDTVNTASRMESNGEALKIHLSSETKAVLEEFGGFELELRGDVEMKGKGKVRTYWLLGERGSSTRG
Assay [6] deals with Cytochrome P450 2C9 (Homo sapiens) (UniProt P11712). The assay is described as follows: qHTS Assay for Inhibitors and Substrates of Cytochrome P450 2C9 (AID 883). Further: on the % scale 0 is the no-effect control and ±100 the full control effect; nearly all actives have a fitted effect of over 60% in size. The gist of the method:
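Luminescent read-out of deoxyluciferin hydroxylation, normalized to 57uM sulphaphenazole (AC100). Reaction: 10nM enzyme, 100uM Luciferin-H (equal to KM), 25mM KPO4, 10 min compound preincubation, then 60 min with NADPH regeneration, both at 37C.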

The target in assay [7] is Cytochrome P450 2D6 (Homo sapiens) (UniProt P10635). The assay is described as follows: qHTS Assay for Inhibitors and Substrates of Cytochrome P450 2D6 (AID 891).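 Further: luciferin methyl ether substrate demethylated by CYP2D6 with NADPH regeneration; on the % scale 0 is the no-effect control and ±100 the full control effect; nearly all actives have a fitted effect of over 60% in size.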 The gist of the method:
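Human CYP2D6 (5 nM) with 30 uM Luciferin-ME EGE (at Km) in 100 mM KPO4, compound preincubated 10 min, then NADPH regeneration system for 60 min at room temperature. Luciferin read by luminescence; normalized to 1.43 uM quinidine.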

The target in assay [8] is Cytochrome P450 2C19 (Homo sapiens) (UniProt P33261). The assay is described as follows: qHTS Assay for Inhibitors and Substrates of Cytochrome P450 2C19 (AID 899). Further: on the % scale 0 is the no-effect control and ±100 the full control effect; nearly all actives have a fitted effect of over 60% in size. The gist of the method: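 Luminescence readout of luciferin formed from 10uM Luciferin-H EGE (KM level) by 5 nM CYP2C19 in 50mM KPO4. 60 min NADPH-driven reaction at 37C after 10 min compound preincubation; data scaled to 57uM ketoconazole inhibition.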
Chain of Cytochrome P450 2C19 (Homo sapiens) (P33261 whole entry, looked up): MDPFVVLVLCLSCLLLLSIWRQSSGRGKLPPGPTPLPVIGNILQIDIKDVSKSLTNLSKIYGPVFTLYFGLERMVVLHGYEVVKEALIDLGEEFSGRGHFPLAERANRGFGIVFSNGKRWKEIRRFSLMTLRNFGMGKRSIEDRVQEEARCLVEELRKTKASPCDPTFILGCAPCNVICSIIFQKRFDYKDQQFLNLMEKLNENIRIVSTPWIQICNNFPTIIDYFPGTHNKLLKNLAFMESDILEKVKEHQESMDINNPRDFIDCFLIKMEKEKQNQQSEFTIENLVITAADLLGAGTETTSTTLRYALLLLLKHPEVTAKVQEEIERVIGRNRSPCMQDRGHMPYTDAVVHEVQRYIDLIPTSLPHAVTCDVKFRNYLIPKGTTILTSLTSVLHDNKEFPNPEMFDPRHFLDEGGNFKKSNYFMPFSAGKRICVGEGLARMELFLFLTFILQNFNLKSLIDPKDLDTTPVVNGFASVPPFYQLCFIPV

This passage reports Potency, activity, negative = inhibition and activity change, negative = inhibition results from PubChem BioAssay (NCATS).

Results filed as inconclusive are left out. A number with no mark means an inactive call. The source made the active and inactive calls. Unless noted, the call rests on the fitted dose curve; in most records, active means well fitted curve in the direction sought with a large enough effect; inconclusive means small, poorly fitted or top-dose-only effect, or another doubt; inactive means no such curve, though single readings can be large; an effect the other way counts as inactive or inconclusive.

Chain of Cytochrome P450 2C9 (Homo sapiens) (P11712 whole entry, looked up): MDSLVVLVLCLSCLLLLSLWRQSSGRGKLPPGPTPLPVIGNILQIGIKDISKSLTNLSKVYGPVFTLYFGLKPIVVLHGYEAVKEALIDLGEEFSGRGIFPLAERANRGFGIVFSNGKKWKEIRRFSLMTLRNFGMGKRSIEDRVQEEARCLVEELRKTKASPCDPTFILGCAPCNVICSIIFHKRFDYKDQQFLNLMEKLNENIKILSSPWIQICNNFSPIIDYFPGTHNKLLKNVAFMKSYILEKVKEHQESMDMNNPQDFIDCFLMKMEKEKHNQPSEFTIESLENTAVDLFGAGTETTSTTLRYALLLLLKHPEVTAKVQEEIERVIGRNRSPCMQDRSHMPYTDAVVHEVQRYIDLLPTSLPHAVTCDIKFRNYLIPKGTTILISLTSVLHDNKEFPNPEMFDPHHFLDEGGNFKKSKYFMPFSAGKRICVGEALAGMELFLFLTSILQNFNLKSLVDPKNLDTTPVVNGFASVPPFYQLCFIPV
Chain of Cytochrome P450 2D6 (Homo sapiens) (P10635 whole entry, looked up): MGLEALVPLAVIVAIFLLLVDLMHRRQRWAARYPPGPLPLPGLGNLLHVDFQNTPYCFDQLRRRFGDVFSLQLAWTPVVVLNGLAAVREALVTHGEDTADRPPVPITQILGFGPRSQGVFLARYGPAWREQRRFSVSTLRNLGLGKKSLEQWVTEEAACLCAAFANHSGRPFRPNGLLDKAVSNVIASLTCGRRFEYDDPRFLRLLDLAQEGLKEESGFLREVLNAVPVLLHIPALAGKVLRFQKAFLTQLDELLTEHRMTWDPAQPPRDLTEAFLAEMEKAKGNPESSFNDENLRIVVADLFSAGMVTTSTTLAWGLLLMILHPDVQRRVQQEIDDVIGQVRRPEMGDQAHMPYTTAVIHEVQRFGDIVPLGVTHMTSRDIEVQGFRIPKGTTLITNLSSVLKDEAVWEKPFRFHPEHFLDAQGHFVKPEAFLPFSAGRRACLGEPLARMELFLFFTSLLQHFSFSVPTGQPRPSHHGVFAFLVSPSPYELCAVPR

Regarding `C=CCOC(=O)N[C@H](C(C(=O)OC)=C(C)NCc1ccccc1)c1ccc2c(c1)OCO2`, the Potency result in assay [1], in assay [2], in assay [3], in assay [4] and in assay [5] was “inactive” each time.

As to `COc1cc2c(c(OC)c1)[C@H](C=Cc1ccccc1)[C@@H]([C@H](O)CO)OC2`, the Potency entry in assay [1], in assay [2], in assay [3], in assay [4] and in assay [5] was “inactive” each time.

For `CCCCCCCC1=CC2=C(Cl)C(=O)C(C)(OC(C)=O)C(=O)C2=CO1` (stereo not drawn), the Potency entry in assay [1], in assay [2], in assay [3], in assay [4] and in assay [5] was “inactive” each time.

As to `COC(=O)[C@H]1[C@@H](c2ccccc2)NC(=O)N(Cc2ccccc2)[C@@H]1C`, the Potency result in assay [1], in assay [2], in assay [3], in assay [4] and in assay [5] was “inactive” in each case.

Turning to `CC(=O)OC[C@H]1O[C@@H](ON=C2C[C@@H](O)[C@@H](O)[C@@H]3[C@H]4C(=O)N(Cc5ccccc5)C(=O)[C@@H]4CC[C@@H]23)[C@H](OC(C)=O)[C@@H](OC(C)=O)[C@H]1OC(C)=O`, the Potency entry in assay [1], in assay [2], in assay [3], in assay [4] and in assay [5] was “inactive” in each case.

For `CC(=O)OC[C@H]1O[C@H](CC=NO[C@H](C)c2cn([C@H](CO)Cc3ccccc3)nn2)C=C[C@@H]1OC(C)=O`, the Potency entry in assay [1], in assay [2], in assay [3], in assay [4] and in assay [5] was “inactive” throughout.

Regarding `COC(=O)C1=C(C(=O)OC)[C@@H]2Nc3ccccc3[C@@]23C[C@@H](C(=O)OC)N(C(=O)Nc2ccc(C(F)(F)F)cc2)C3=N1`, the Potency entry in assay [1], in assay [2], in assay [3], in assay [4] and in assay [5] was “inactive” in each case.

`COC(=O)CC(Oc1c(C)n(C)c2ccccc2c1=O)c1ccccc1` (stereo not drawn): the Potency result in assay [1], in assay [2], in assay [3], in assay [4] and in assay [5] was “inactive” in each case.

In the case of `COC(=O)C1(C)C=C(Nc2ccc(OC)cc2)C(=O)N1c1ccc(OC)cc1` (stereo not drawn), the Potency entry in assay [1], in assay [2], in assay [3], in assay [4] and in assay [5] was “inactive” throughout.

As for `O=C(NN=C1C[C@@H](O)[C@H](O)[C@H]2[C@@H]3C(=O)N(C4CCCCC4)C(=O)[C@@H]3CC[C@H]12)OCc1ccccc1`, the Potency result in assay [1], in assay [2], in assay [3], in assay [4] and in assay [5] was “inactive” in each case.

For `C=CCC(C)(NCc1ccccc1)C(=O)OCC` (stereo not drawn), the Potency entry in assay [1], in assay [2], in assay [3], in assay [4] and in assay [5] was “inactive” each time.

On to `CC1(OC(=O)C2CCCC2)C(=O)C=C2C=C(c3ccsc3)N(C3CCCC3)C=C2C1=O` (stereo not drawn), for which, in assay [1], the activity, negative = inhibition is -4.53% [at 1.12 µM]. The Potency result in assay [2], in assay [3], in assay [4] and in assay [5] was “inactive” in each case.

On to `COC(=O)[C@@]1(C=C2c3ccc(F)cc3[C@@H](OC)[C@@H]2C)[C@@H]2C=CC[C@@H]21`, for which the Potency entry in assay [1], in assay [2], in assay [4] and in assay [5] was “inactive” in each case.

Regarding `O=C1CCCC(C(C(=O)OCc2ccccc2)C(=O)OCc2ccccc2)C1` (stereo not drawn), the Potency entry in assay [1], in assay [2], in assay [3], in assay [4] and in assay [5] was “inactive” in each case.

With `CC(C)(C)Nc1oc(-c2ccccc2)nc1-c1ccccc1F`, the Potency entry in assay [1], in assay [2], in assay [3], in assay [4] and in assay [5] was “inactive” throughout.

With `C=C(C(C)=O)C(O)c1ccc([N+](=O)[O-])cc1` (stereo not drawn), the Potency result in assay [1], in assay [2], in assay [3] and in assay [4] was “inactive” in each case. Further, in assay [5], the Potency is 1.88 µM (active).

For `O=C(Oc1ccccc1)[C@H]1O[C@H]1c1ccccc1`, the Potency result in assay [1], in assay [2], in assay [3], in assay [4] and in assay [5] was “inactive” throughout.

`COC(=O)CCCC1=CC2=C(c3ccccc3)C(=O)C(C)(OC(=O)C3CCCC3)C(=O)C2=CN1Cc1ccc2c(c1)OCO2` (stereo not drawn): the activity, negative = inhibition in assay [1] was -1.06% [at 1.12 µM]. For the same compound, the Potency result in assay [2], in assay [4] and in assay [5] was “inactive” in each case.

For `COC(=O)C1=C(C(=O)OC)[C@@H]2Nc3ccccc3[C@@]23C[C@@H](C(=O)OC)N(C(=O)Nc2ccccc2F)C3=N1`, the Potency entry in assay [1], in assay [2], in assay [4] and in assay [5] was “inactive” in each case.

Consider `Cc1c(O)c(=O)c2ccccc2n1C`, for which the activity change, negative = inhibition in assay [6] was 25.8% [at 11.4 µM]; in assay [7], 2.15% [at 11.4 µM]. Further, the activity, negative = inhibition in assay [8] is 73.4% [at 11.4 µM]. The Potency entry in assay [1], in assay [2], in assay [3], in assay [4] and in assay [5] was “inactive” each time.

In the case of `CC(=O)OC[C@H]1O[C@H](CC=NOC[C@@H](O)COCc2ccco2)C=C[C@H]1OC(C)=O`, the Potency entry in assay [1], in assay [2], in assay [3], in assay [4] and in assay [5] was “inactive” throughout.

For `CCOC(=O)CCN1C(=O)[C@@H]2[C@H]3[C@H](O)[C@H](O)CC(=NNC(=O)OCc4ccc(OC)cc4)[C@@H]3CC[C@H]2C1=O`, the Potency result in assay [1], in assay [2], in assay [4] and in assay [5] was “inactive” in each case.

On to `C=CCCN1C(=O)NC(c2ccccc2)C(C(=O)OC)=C1C` (stereo not drawn), for which the Potency entry in assay [1], in assay [2], in assay [4] and in assay [5] was “inactive” in each case.

Turning to `COc1cccc2c1C1(CCCCC1)CC2NC(=O)C(F)(F)F` (stereo not drawn), the Potency entry in assay [1], in assay [2], in assay [3], in assay [4] and in assay [5] was “inactive” throughout.
